Data as given in PubChem BioAssay (Tox21).
Inconclusive results are not listed. Calls of active or inactive are those of the source. Unless noted, calls follow the shape of the dose curve; as a rule, active = well fitted curve in the direction sought with a large enough effect in the repeat runs; inconclusive = weak or mixed curves; inactive = no such curve, though single readings can be large; an effect the other way counts as inactive or inconclusive.

Legend:
[1] = qHTS assay for small molecule agonists of the p53 signaling pathway (AID 651631; calls by dose curve; also: nearly all actives have a fitted effect of over 15% in size)
Method in brief: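 HCT-116 cells carrying a stable p53 response element–beta-lactamase reporter were plated, rested 5 h at 37 °C, then exposed to compound in DMSO for 16 h at 37 °C; reporter activity was read as FRET substrate fluorescence after 2 h at room temperature.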

[2] = qHTS assay for small molecule agonists of the p53 signaling pathway - cell viability (AID 651633; calls by dose curve; also: nearly all actives have a fitted effect of over 30% in size; also: potency is read from the fitted curve at half-maximal effect)
Method in brief: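 p53RE-bla cells were treated with compound for 16 hours at 37 C. Cytotoxicity was then measured as CellTiter-Glo luminescence after 30 min at room temperature.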

[3] = qHTS assay for small molecules that induce genotoxicity in human embryonic kidney cells expressing luciferase-tagged ATAD5 - cell viability (AID 651634; calls by dose curve; also: nearly all actives have a fitted effect of over 25% in size)
Method in brief: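 HEK293T cells expressing luciferase-tagged ATAD5 were exposed to compound or DMSO for 15.5 hr at 37C, 5% CO2. Viability was then read as live-cell protease activity by CellTiter-Fluor fluorescence after 30 min at 37C.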

[4] = qHTS assay for small molecule disruptors of the mitochondrial membrane potential - cell viability (AID 720634; calls by dose curve;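 also: human HepG2 liver cancer cells; nearly all actives have a fitted effect of over 20% in size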)
Method in brief: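 HepG2 cells seeded overnight at 37 C, then exposed to compound or DMSO for 1 hr at 37 C, 5% CO2. m-MPI dye added, then CellTiter-Glo for 30 min at room temperature; viability read as ATP luminescence.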

[5] = qHTS assay to test for compound auto fluorescence at 590 nm (red) in HepG2 cells (AID 720674)
Method in brief: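 HepG2 cells, 2,000 per well in MEM with 10% FBS, attached overnight at 37 C, then got 23 nL compound or DMSO. After 1 hr at 37 C, 5% CO2, red fluorescence was read at 540/590 nm against Rose Bengal sodium as reference.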

[6] = qHTS assay to test for compound auto fluorescence at 535 nm (green) in HepG2 cells (AID 720675)
[7] = qHTS assay to test for compound auto fluorescence at 590 nm (red) in HEK293 cells (AID 720679)
Method in brief: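 Each well held 2,000 HEK293 cells in medium containing 10% dialyzed FBS. Following 4-5 hr attachment at 37C, 23 nL test compound or DMSO was added; plates sat overnight, and red fluorescence (540/590nm) was recorded.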

[8] = qHTS assay to test for compound auto fluorescence at 535 nm (green) in HEK293 cells (AID 720680)
[9] = qHTS assay to test for compound auto fluorescence at 460 nm (blue) in HEK293 cell free culture (AID 720681)
Method in brief: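 Compounds were added to cell-free DMEM with 10% FBS and fluorescence read directly. The blue channel used 405 nm excitation and 460 nm emission, with triamterene as the reference fluorophore.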

[10] = qHTS assay to test for compound auto fluorescence at 535 nm (green) in HEK293 cell free culture (AID 720682)
Method in brief: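 Read-out: 485/535 nm fluorescence intensity, calibrated against fluorescein. Medium only (DMEM + 10% FBS, no cells); test compound or DMSO vehicle added by pintool before plate reading.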

[11] = qHTS assay to test for compound auto fluorescence at 590 nm (red) in HEK293 cell free culture (AID 720683)
Method in brief: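 Cell-free wells of DMEM with 10% FBS received compound, and intrinsic fluorescence was read at excitation/emission 540/590 nm. Values expressed as equivalence to Rose Bengal sodium.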

[12] = qHTS assay to test for compound auto fluorescence at 590 nm (red) in HepG2 cell free culture (AID 720684)
Method in brief: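 Compound was pinned into wells holding MEM with 10% FBS and no cells, and red fluorescence was read at Ex/Em 540/590 nm. Signal is expressed as auto fluorescence equivalency relative to Rose Bengal sodium.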

[13] = qHTS assay to test for compound auto fluorescence at 460 nm (blue) in HepG2 cell free culture (AID 720685)
Method in brief: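 Compound (23 nL) or DMSO pinned into cell-free MEM with 10% FBS; blue fluorescence read at 405/460 nm excitation/emission, expressed as auto-fluorescence equivalency to triamterene.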

[14] = qHTS assay to test for compound auto fluorescence at 535 nm (green) in HepG2 cell free culture (AID 720686)
[15] = qHTS assay to test for compound auto fluorescence at 460 nm (blue) in HepG2 cells (AID 720687)
Method in brief: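 HepG2 cells in MEM with 10% FBS, attached overnight at 37 C, were exposed to compound or DMSO for 1 hr at 37 C, 5% CO2. Blue fluorescence was read at 405/460 nm, with triamterene as reference fluorophore.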

[16] = biological target: Glucocorticoid receptor (Homo sapiens) (UniProt P04150); experiment: qHTS assay to identify small molecule agonists of the glucocorticoid receptor (GR) signaling pathway (AID 720691; active = well fitted activation curve with a large enough effect in the signal ratio in the repeat runs, not every such curve was filed as active; the % refers to the signal ratio); details: GR-bla HeLa, beta-lactamase reporter ratio, 18 h; activation: at 62.4 µM (top of the series) unless noted
Method in brief: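 GR-bla HeLa cells (beta-lactamase reporter under glucocorticoid response element) were plated 4 h at 37 C/5% CO2, given compounds in DMSO, and incubated 18 h at 37 C. LiveBLAzer B/G FRET substrate was added for 2 h at room temperature, then fluorescence intensity read.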

[17] = biological target: Glucocorticoid receptor (Homo sapiens) (UniProt P04150); experiment: qHTS assay to identify small molecule antagonists of the glucocorticoid receptor (GR) signaling pathway (AID 720692; active = well fitted inhibition curve with a large enough effect in the signal ratio in the repeat runs, not every such curve was filed as active; the % refers to the signal ratio)
Method in brief: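 GR-bla HeLa cells (beta-lactamase reporter under glucocorticoid response element) were pre-plated 4 h at 37 C, treated with compounds plus 5 nM dexamethasone (final) for 18 h, then read by LiveBLAzer B/G FRET fluorescence after 2 h.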

[18] = qHTS assay for small molecules that induce genotoxicity in human embryonic kidney cells expressing luciferase-tagged ATAD5 (AID 651632); also: nearly all actives have a fitted effect of over 15% in size
Method in brief: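 HEK293T cells carrying a luciferase reporter tagged to ATAD5 were exposed to compound or DMSO vehicle for 16 hr at 37C, 5% CO2. Amplite was added, and after 30 min at room temperature luciferase activity was read as a marker of ATAD5 induction.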

[19] = qHTS assay for small molecule disruptors of the mitochondrial membrane potential (AID 720635)
Method in brief: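 HepG2 cells exposed to compound 1 hr at 37C, then Mito-MPS dye 30 min. Ratio read of aggregate (540/590 nm) versus monomer (490/535 nm) fluorescence.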

[20] = qHTS assay to test for compound auto fluorescence at 460 nm (blue) in HEK293 cells (AID 720678)
Method in brief: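 Cells were seeded and left to adhere for 4-5 hr at 37C. Compounds were then pin-transferred. After an overnight incubation at 37C under 5% CO2, intrinsic fluorescence at 405/460 nm was measured and referenced to triamterene.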
% is scaled to controls: 0 for no effect and ±100 for the full control effect.

Chain of Glucocorticoid receptor (Homo sapiens) (P04150 whole entry, looked up): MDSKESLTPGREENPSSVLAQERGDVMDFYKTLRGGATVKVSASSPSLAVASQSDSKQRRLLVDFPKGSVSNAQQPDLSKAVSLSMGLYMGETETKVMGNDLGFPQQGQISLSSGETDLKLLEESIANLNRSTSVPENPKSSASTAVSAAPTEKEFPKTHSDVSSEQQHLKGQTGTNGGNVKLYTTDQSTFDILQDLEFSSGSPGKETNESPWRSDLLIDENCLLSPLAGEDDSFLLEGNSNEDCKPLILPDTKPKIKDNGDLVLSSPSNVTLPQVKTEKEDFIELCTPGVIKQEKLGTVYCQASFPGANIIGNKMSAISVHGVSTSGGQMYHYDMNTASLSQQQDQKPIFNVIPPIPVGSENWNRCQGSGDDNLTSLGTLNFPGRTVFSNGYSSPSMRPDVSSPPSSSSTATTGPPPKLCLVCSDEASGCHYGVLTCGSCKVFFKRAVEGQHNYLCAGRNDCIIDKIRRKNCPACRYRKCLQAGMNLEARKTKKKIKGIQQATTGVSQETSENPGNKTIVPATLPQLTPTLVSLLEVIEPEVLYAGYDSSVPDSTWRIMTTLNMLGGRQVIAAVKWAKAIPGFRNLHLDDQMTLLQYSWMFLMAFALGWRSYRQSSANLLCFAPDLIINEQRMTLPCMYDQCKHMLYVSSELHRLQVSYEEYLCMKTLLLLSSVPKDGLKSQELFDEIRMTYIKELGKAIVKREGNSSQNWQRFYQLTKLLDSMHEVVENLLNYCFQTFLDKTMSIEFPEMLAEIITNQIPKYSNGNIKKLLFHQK

CCC(C)O (stereo unspecified)
inactive: Potency [1] | Potency [2] | Potency [3] | Potency [4] | Potency [5] | Potency [6] | Potency [7] | outcome [8] | outcome [9] | outcome [10] | Potency [11] | Potency [12] | outcome [13] | Potency [14] | outcome [15] | Potency [16] | Potency [17]

CC(C)(C)Cl
inactive: Potency [18] | Potency [2] | Potency [3] | Potency [4] | Potency [19] | Potency [5] | Potency [6] | Potency [7] | outcome [8] | outcome [9] | outcome [10] | Potency [11] | Potency [12] | outcome [13] | Potency [14] | outcome [15]

C[N+]1(C)CCC(OC(=O)C(O)(c2ccccc2)C2CCCC2)C1 (stereo unspecified)
inactive: Potency [18] | Potency [2] | Potency [3] | Potency [4] | Potency [19] | Potency [5] | Potency [6] | outcome [20] | outcome [8] | outcome [9] | outcome [10] | Potency [11] | Potency [12] | outcome [13] | outcome [15] | Potency [16]

C=C(C)C(=O)OCCO
inactive: Potency [18] | Potency [2] | Potency [3] | Potency [4] | Potency [19] | Potency [6] | outcome [20] | outcome [9] | outcome [10] | Potency [11] | Potency [12] | outcome [13] | Potency [14] | outcome [15] | Potency [16]

c1ccc(C(O[C@H]2CCCN(CCc3ccc4c(c3)OCO4)C2)c2ccccc2)cc1
inactive: Potency [1] | Potency [18] | Potency [3] | Potency [4] | Potency [5] | Potency [6] | outcome [20] | outcome [8] | outcome [9] | outcome [10] | Potency [11] | Potency [12] | outcome [13] | Potency [14] | outcome [15] | Potency [16]

Cc1c(N)cccc1[N+](=O)[O-]
inactive: Potency [18] | Potency [2] | Potency [4] | Potency [19] | Potency [5] | Potency [6] | outcome [20] | Potency [7] | outcome [8] | outcome [9] | outcome [10] | Potency [12] | outcome [13] | outcome [15] | Potency [16] | Potency [17]

CC(C)(COC(=O)c1ccccc1)COC(=O)c1ccccc1
inactive: Potency [18] | Potency [2] | Potency [3] | Potency [4] | Potency [6] | outcome [20] | Potency [7] | outcome [8] | outcome [9] | outcome [10] | Potency [11] | Potency [12] | outcome [13] | Potency [14] | outcome [15] | Potency [16]

CCCCCCCCCCCCCCCCCCOS(=O)(=O)O
inactive: Potency [18] | Potency [3] | Potency [4] | Potency [5] | Potency [6] | Potency [7] | outcome [8] | outcome [9] | outcome [10] | Potency [12] | outcome [13] | Potency [14] | outcome [15] | Potency [16]
active: Potency [2] 61.1 µM

CN(C)CCCN1c2ccccc2Sc2ccccc21
inactive: Potency [18] | Potency [2] | Potency [3] | Potency [4] | fluorescence, relative to Rose Bengal [5] 0.23% [at 18.6 µM] | fluorescence, % of fluorescein control [6] -0.18% [at 18.6 µM] | fluorescence, % of triamterene [20] 0.0346% [at 18.6 µM] | fluorescence, % of fluorescent control [7] -0.0069% [at 18.6 µM] | fluorescence, % of fluorescein [8] -0.0365% [at 18.6 µM] | fluorescence, % of fluorescent control [9] -0.0313% [at 18.6 µM] | activity change [10] -0.0157% [at 18.6 µM] | fluorescence, % of fluorescent control [11] 0.0444% [at 18.6 µM] | fluorescence, % of Rose Bengal [12] -0.194% [at 18.6 µM] | fluorescence, % of fluorescent control [13] 0.0019% [at 18.6 µM] | fluorescence, % of fluorescein control [14] 0.134% [at 18.6 µM] | fluorescence, % of fluorescent control [15] -0.0716% [at 18.6 µM]

NCCCN1CCOCC1
inactive: Potency [18] | Potency [2] | Potency [3] | Potency [4] | Potency [5] | Potency [6] | outcome [20] | outcome [8] | outcome [9] | outcome [10] | Potency [11] | Potency [12] | outcome [13] | Potency [14] | outcome [15] | Potency [16] | Potency [17]

CCC(CC)Nc1ccc(C)c(C)c1
inactive: Potency [18] | Potency [2] | Potency [3] | Potency [4] | Potency [5] | Potency [6] | outcome [20] | Potency [7] | outcome [8] | outcome [9] | outcome [10] | Potency [11] | Potency [12] | outcome [13] | Potency [14] | outcome [15]

CCCCCCCCCCCCCCCCOS(=O)(=O)O
inactive: Potency [18] | Potency [2] | Potency [3] | Potency [4] | Potency [6] | outcome [8] | outcome [9] | outcome [10] | Potency [11] | Potency [12] | outcome [13] | Potency [14] | outcome [15]

COc1cc2c(cc1OC)C(C(C(=O)N(CCc1ccc(OC)c(OC)c1OC)CCc1ccc(OC)c(OC)c1OC)c1ccccc1)=NCC2 (stereo unspecified)
inactive: Potency [18] | Potency [2] | Potency [4] | Potency [5] | Potency [6] | outcome [20] | Potency [7] | outcome [8] | outcome [9] | outcome [10] | Potency [11] | Potency [12] | outcome [13] | Potency [14] | outcome [15]

CCCCCCCC/C=C\CCCCCCCC(=O)OCC
inactive: Potency [18] | Potency [2] | Potency [4] | Potency [19] | Potency [5] | Potency [6] | outcome [20] | Potency [7] | outcome [9] | outcome [10] | Potency [11] | Potency [12] | outcome [13] | Potency [14] | outcome [15] | Potency [16] | Potency [17]

CO[C@@H]1[C@H](OC(=O)/C=C/C=C/C=C/C=C/C(=O)O)CC[C@]2(CO2)[C@H]1[C@@]1(C)O[C@@H]1CC=C(C)C
inactive: Potency [18] | Potency [2] | Potency [3] | Potency [4] | Potency [5] | Potency [6] | outcome [20] | Potency [7] | outcome [8] | outcome [9] | outcome [10] | Potency [12] | outcome [13] | outcome [15] | Potency [16]
